Reference: PubChem BioAssay (NCI)
Compounds without any hit were thinned out: in the full panel of roughly 79,000, 15% have a hit. Unmarked numbers belong to inactive results. Calls of active or inactive are those of the source. Cut-off read from the data, not from the text of the source: active = growth inhibition above about 70%; inactive = the rest.

Experiments:
[1] = NCI Yeast Anticancer Drug Screen. Data for the rad50 strain (AID 155);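 note: 0% = growth of vehicle-only cultures of the same strain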; conditions: S. cerevisiae rad50 strain growth inhibition, hits give high values
Summary of the method: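 A DNA repair-deficient yeast mutant serves as the test organism; compound-induced growth inhibition is calculated against vehicle-treated cells.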

[2] = NCI Yeast Anticancer Drug Screen. Data for the mec2-1 strain (AID 157); conditions: S. cerevisiae mec2-1 strain, hits give high values
Summary of the method: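 Yeast mec2-1 mutant treated with compound. Readout: growth inhibition vs vehicle controls.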

[3] = NCI Yeast Anticancer Drug Screen. Data for the sgs1 mgt1 strain (AID 161);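 note: 0% = growth of cultures given vehicle only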; conditions: S. cerevisiae sgs1 mgt1 strain, hits give high values
Summary of the method: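 Mutant yeast exposed to compound; growth scored against vehicle-only wells.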

[4] = NCI Yeast Anticancer Drug Screen. Data for the cln2 rad14 strain (AID 165);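 note: 0% = growth equal to vehicle treated cultures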; conditions: S. cerevisiae cln2 rad14 strain, hits give high values
Summary of the method: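 cln2 rad14 yeast strain; compound exposure; growth inhibition read vs vehicle controls.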

[5] = NCI Yeast Anticancer Drug Screen. Data for the bub3 strain (AID 167); conditions: S. cerevisiae bub3 mutant strain, hits give high values
Summary of the method: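 Inhibition values come from growth of compound-treated mutant yeast normalised to vehicle-treated controls.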

[6] = NCI Yeast Anticancer Drug Screen. Data for the mlh1 rad18 strain (AID 175); conditions: S. cerevisiae mlh1 rad18 strain growth inhibition, hits give high values
Summary of the method: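 Yeast w/ defined DNA-repair lesions; compound exposure; growth vs vehicle controls → % inhibition.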

[7] = at 5.0 µM (retest, dose inferred, filed as 0.5)
[8] = at 50.0 µM (retest, dose inferred, filed as 5.0)

Row | Structure (SMILES) | growth inhibition [1, 7] | growth inhibition [1, 8] | growth inhibition ([1]; at 50.0 µM) | growth inhibition [2, 7] | growth inhibition [2, 8] | growth inhibition ([2]; at 50.0 µM) | growth inhibition [3, 7] | growth inhibition [3, 8] | growth inhibition ([3]; at 50.0 µM) | growth inhibition [4, 7] | growth inhibition [4, 8] | growth inhibition ([4]; at 50.0 µM) | growth inhibition [5, 7] | growth inhibition [5, 8] | growth inhibition ([5]; at 50.0 µM) | growth inhibition [6, 7] | growth inhibition [6, 8] | growth inhibition ([6]; at 50.0 µM)
1 | O=C(OC12CC3CC(CC(C3)C1)C2)c1ccc(NCc2cc(O)ccc2O)cc1 | 39% | 94% (active) | 84.7% (active) | 28% | 96% (active) | 88% (active) | 39% | 95% (active) | 90.8% (active) | 17% | 95% (active) | 87.8% (active) | 28% | 91% (active) | 89.8% (active) | 32% | 94% (active) | 88.5% (active)
2 | O=C(c1ccccc1)c1cc2ccccc2oc1=O | 1% | 71% (active) | 63.1% | 5% | 35% | 13.3% | 1% | 63% | 60.5% | 4% | 52% | 37.8% | -6% | 61% | 10.8% | 9% | 81% (active) | 79% (active)
3 | Oc1ccc(Nc2ccc3ccccc3c2)cc1 | 9% | 97% (active) | 97.5% (active) | -5% | 98% (active) | 98.5% (active) | 3% | 98% (active) | 88.9% (active) | -5% | 98% (active) | 97.5% (active) | -5% | 96% (active) | 98% (active) | -1% | 98% (active) | 97.6% (active)
4 | CCCCCCCCCCCCCCCc1ccc(C(=O)C[n+]2ccccc2)cc1 | 29% | 96% (active) | 85.8% (active) | 23% | 98% (active) | 89.7% (active) | 44% | 98% (active) | 87.7% (active) | 22% | 81% (active) | 54% | 28% | 98% (active) | 85.2% (active) | 32% | 97% (active) | 83% (active)
5 | S=C1SCN(Cc2cccs2)CN1Cc1cccs1 | 58% | 95% (active) | 71.2% (active) | 42% | 96% (active) | 71.5% (active) | 55% | 99% (active) | 77.7% (active) | 23% | 73% (active) | 30.4% | 37% | 91% (active) | 80.7% (active) | 63% | 96% (active) | 74.7% (active)
6 | Cc1cc(C)c(C#N)c(Sc2nc(C)c([N+](=O)[O-])c(C)c2C#N)n1 | 56% | 54% | 66.7% | 37% | 44% | 29.7% | 49% | 54% | 84.5% (active) | 41% | 51% | 42.3% | 51% | 61% | 15% | 57% | 55% | 54.6%
7 | CCCCCCCCCCCCCCCCCC[S+](C)CC (stereo not given) | 97% (active) | 94% (active) | 90.2% (active) | 99% (active) | 98% (active) | 92.9% (active) | 99% (active) | 99% (active) | 92.9% (active) | 98% (active) | 98% (active) | 91.6% (active) | 99% (active) | 98% (active) | 91.5% (active) | 98% (active) | 97% (active) | 90.3% (active)
8 | CCCC[n+]1c(/C=C\c2c(OC)cc(OC)cc2OC)ccc2ccccc21 | 64% | 97% (active) | 88.8% (active) | 61% | 99% (active) | 90.8% (active) | 67% | 99% (active) | 91.7% (active) | 56% | 99% (active) | 89.7% (active) | 86% (active) | 98% (active) | 90.1% (active) | 44% | 97% (active) | 88% (active)
9 | C=C1C(=O)C2=CC1CCC(=O)C1(C)CCC(OC(C)=O)C(C)(C)C1CC2O (stereo not given) | 16% | 52% | 82.1% (active) | 10% | 70% (active) | 82.8% (active) | 12% | 46% | 78.7% (active) | 16% | 40% | 65% | 15% | 83% (active) | 87% (active) | 15% | 65% | 73.7% (active)
10 | Nc1cc(-c2ccccc2)ccc1O | 5% | 63% | 98.7% (active) | -2% | 80% (active) | 97.9% (active) | 5% | 37% | 93.6% (active) | -3% | 6% | 79.1% (active) | 0% | 29% | 99.1% (active) | 8% | 89% (active) | 99.5% (active)
11 | CN(C)c1ccc2cc3c(cc2c1)Oc1ccccc1N3.[Cl][Zn][Cl] | 36% | 90% (active) | 84.2% (active) | 38% | 95% (active) | 85% (active) | 37% | 94% (active) | 87.8% (active) | 29% | 94% (active) | 83.9% (active) | 48% | 95% (active) | 83.8% (active) | 42% | 91% (active) | 83.3% (active)
12 | CCCCC(C=O)(C=C=C(C)C)CC (stereo not given) | -4% | 28% | 51.4% | -2% | 0% | 52.1% | 0% | 35% | 61.3% | -7% | 26% | 36.4% | -13% | 2% | 66.3% | -32% | -4% | 16.9%
13 | CCOc1cc2c(cc1O)/C(=N\OC)C[C@@H]1[C@@H]2CC[C@]2(C)[C@@H](O)CC[C@@H]12 | 16% | 59% | 13.9% | 0% | 42% | -2.45% | 5% | 86% (active) | 9.8% | 23% | 67% | 24.8% | 25% | 71% (active) | 13.6% | 16% | 68% | 79.1% (active)
14 | Oc1ccc2c(c1)CCc1ccccc1-2 | 37% | 98% (active) | 95.6% (active) | 36% | 98% (active) | 75.5% (active) | 11% | 88% (active) | 95.8% (active) | 1% | 98% (active) | 99.2% (active) | 83% (active) | 99% (active) | 98.8% (active) | 75% (active) | 98% (active) | 99.5% (active)
15 | C=c1c2ccccc2oc2nc3[nH]c(N)c(C#N)c(N)c3c(=N)c12 | 16% | 82% (active) | 74% (active) | 1% | 70% (active) | 75% (active) | 11% | 79% (active) | 73.8% (active) | 17% | 74% (active) | 48.5% | 18% | 79% (active) | 81.7% (active) | 7% | 75% (active) | 69.2%
16 | O=C(O)c1cc2c(s1)C(=O)c1sccc1C2=O | 37% | 75% (active) | 71.5% (active) | 33% | 69% | 57.6% | 39% | 66% | 72% (active) | 12% | 30% | 54.9% | 36% | 79% (active) | 71.2% (active) | 39% | 79% (active) | 92.8% (active)
17 | N#CCc1cccc2ccccc12 | 3% | 6% | 13.7% | 1% | 10% | -16.8% | 0% | 4% | -14.2% | -2% | 3% | -17.1% | 0% | -4% | -9.9% | 5% | 10% | 5%
18 | COC(=O)c1cc([N+](=O)[O-])cc([N+](=O)[O-])c1Cl | 99% (active) | 99% (active) | 91.2% (active) | 99% (active) | 99% (active) | 93.2% (active) | 100% (active) | 99% (active) | 93.7% (active) | 77% (active) | 99% (active) | 92.4% (active) | 99% (active) | 99% (active) | 92.8% (active) | 100% (active) | 99% (active) | 92.2% (active)
19 | O=C(Cc1nc2cc(Cl)c(Cl)cc2nc1CC(=O)c1ccccc1)c1ccccc1 | -7% | 93% (active) | 96.4% (active) | -9% | 76% (active) | 96.8% (active) | -9% | 84% (active) | 96.8% (active) | 7% | 74% (active) | 94.8% (active) | -4% | 90% (active) | 96.5% (active) | -9% | 93% (active) | 96% (active)
20 | On1c(-c2ccccc2)nc2ccccc2c1=S | 32% | 39% | 86.5% (active) | 41% | 43% | 86.7% (active) | 47% | 95% (active) | 37% | 28% | 95% (active) | 25.4% | 50% | 94% (active) | 90.2% (active) | 39% | 43% | 84.5% (active)
